# Rows were chosen to be rich in hits. Some 4.2% of all compounds tested hit in one or more screens of this group.
# NALP3 yeast inh = inhibitors of NALP3 inflammasome in yeast | Yeast reconstituted NLRP3/ASC/caspase-1, beta-gal luminescence, 24 h | AID 2825 | 330,000 compounds, 0.39% hits | inhibition, % at 10 µM;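 active = inhibition of 50% or more; inactive = inhibition below 50%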;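 also: plate controls were induced DMSO wells for no effect and uninduced yeast grown without galactose for full effect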
# TIM10 inh = inhibits growth of TIM10 yeast strain. inhibition, % at 10 µM. S. cerevisiae TIM10 strain growth, BacTiter-Glo luminescence, 24 h. 330,000 compounds, 1.4% hits;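 active = inhibition of 40% or more at the single tested concentration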;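 also: wild-type TIM10 isogenic control strain grown at permissive 25 °C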
# tim23-1 inh = growth inhibitors of tim23-1 mutant yeast; S. cerevisiae tim23-1 growth, BacTiter-Glo luminescence, 24 h; inhibition, % at 20 µM; 330,000 compounds, 1.3% hits;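 active = growth inhibition of the mutant yeast at or above 50%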;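 also: temperature-sensitive mutant grown at 25 °C; plate controls were DMSO-treated mutant yeast for no effect and medium wells lacking yeast for full effect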
# tim10-1 inh = inhibits growth of tim10-1 mutant yeast; S. cerevisiae tim10-1 ts strain growth, BacTiter-Glo, 24 h; inhibition, % at 20 µM; 330,000 compounds, 2.2% hits; AID 463190;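 active = inhibition of at least 40%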;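 also: mutant grown at 25 °C; 0% = DMSO wells with yeast and 100% = wells holding no yeast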
# NALP1 yeast inh = NALP1 inhibition. S. cerevisiae NALP1/ASC/caspase-1 growth, X-gal OD620, 72 h. inhibition, % at 10 µM. 280,000 compounds, 0.61% hits; in the data active = inhibition mostly above about 24%, no sharp cut-off; inactive = mostly below about 32%
# V-ATPase pH = yeast V-ATPase proton transport regulation by pHLuorin | response, % at 10 µM | S. cerevisiae, pHLuorin cytosolic pH fluorescence | 350,000 compounds, 0.37% hits | AID 504577; in the data active = response mostly above about 7.3%, no sharp cut-off; inactive = mostly below about 5.4%; also: actives read high
# tim10-1 conf = tim10-1 yeast growth inhibition, confirmed. shares compounds with tim10-1 inh. S. cerevisiae tim10-1 ts strain growth, BacTiter-Glo, 24 h. inhibition, % at 20 µM. 7,400 compounds, 56% hits. AID 463213;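 active = inhibition of yeast growth at or above a set limit in either of two repeat tests at 20 µM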;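 also: tim10-1 mutant grown at permissive 25 °C to find synthetic lethal compounds; 0% = DMSO yeast wells and 100% = medium wells without yeast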
# tim10 confirm = confirmation of TIM10 yeast growth inhibitors. shares compounds with TIM10 inh. S. cerevisiae tim10 strain growth, BacTiter-Glo luminescence, 24 h. inhibition, % at 10 µM. 4,600 compounds, 63% hits. AID 463215;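 active = inhibition of yeast growth at or above a set limit in either of two replicates at 10 µM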;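 also: this counterscreen used the strain with wild-type TIM10; 0% = yeast with DMSO and 100% = medium wells lacking yeast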
# Numbers without * were called inactive; / = no result given.
SMILES,NALP3 yeast inh,TIM10 inh,tim23-1 inh,tim10-1 inh,NALP1 yeast inh,V-ATPase pH,tim10-1 conf,tim10 confirm
Cc1ccc(-c2nc3c(c(SCC(=O)N4CCOCC4)n2)COC(C)(C)C3)cc1,21,-10,1,-20,10,-3,/,/
N/C(Cc1ccc(Cl)cc1)=N\OC(=O)c1ccc2ccccc2c1,18,75*,50,64*,2,-2,60*,3
CC(NC(=O)c1ccc(Br)cc1)c1ccc2c(c1)CCCC2 (centres undefined),32,-37,-17,1,34,-2,/,/
COc1ccc2c(c1)[nH]c1c(N3CCN(Cc4ccc5c(c4)OCO5)CC3)ncnc12,9,47*,44,47*,13,0,42*,27
CCOC(=O)/C(=N/Nc1ccc(C)cc1)S(=O)(=O)c1ccc(Cl)cc1,33,11,13,18,22,2,/,/
Cn1c(=O)c2c(nc(N3CCN(c4ccccn4)CC3)n2Cc2ccccc2Cl)n(C)c1=O,16,51*,24,43*,8,-4,28,35*
O=[N+]([O-])c1ccc(-c2nc(-c3cccs3)c(-c3cccs3)[nH]2)cc1,-10,69*,15,65*,8,0,52*,61*
CC(=O)N1CCOc2ccc(S(=O)(=O)NC(C)c3ccccc3)cc21 (centres undefined),4,-9,-6,12,-2,-5,/,/
CC1=Nc2cc(C(=O)N3CCCC3)ccc2Sc2ccc(C)cc21,16,-2,-2,11,-1,2,/,/
Cc1cc2ncn(-c3ncnc4sc5c(c34)CCC(C)C5)c2cc1C (centres undefined),15,52*,47,50*,6,1,45*,45*
Cc1ccc(Nc2nnc(SCC(=O)c3ccc(Br)s3)s2)c(C)c1,27,46*,38,43*,24,2,34*,-7
COc1ccc(S(=O)(=O)n2nc(OC(=O)c3cccs3)cc2N)cc1,-18,44*,40,45*,13,-2,31*,52*
O=C1NC(=O)/C(=C\c2ccccc2OCc2ccccc2)S1,32,43*,46,45*,4,2,33*,29
C[C@@H]1CC=C[C@H]2[C@H]1C(=O)N(Cc1ccccc1)[C@H]2c1ccc2ccccc2c1,23,48*,40,46*,5,1,47*,47*
Cc1ccc2c(c1)C1CN(C)CCC1N2C(=O)c1cccc(S(=O)(=O)N2CC(C)CC(C)C2)c1 (centres undefined),13,55*,25,47*,7,-3,43*,38*
CCOc1cc(-c2noc(N)c2C#N)cc(OCC)c1OCC,-2,67*,48,68*,5,1,61*,58*
Cc1cc(C(F)(F)F)c(C#N)c(SCC(=O)Nc2nc3ccccc3s2)n1,21,15,25,3,-2,0,/,/
O=C(OCc1ccccc1)N1CCC2CC1c1cc(/C=C/CCCSc3ncccn3)ccc12 (centres undefined),/,/,/,/,/,-1,/,/
CN(C)CCCN(C(=O)c1ccc(S(=O)(=O)N2CCc3ccccc3C2)cc1)c1nc2ccc(F)cc2s1,27,57*,30,59*,20,0,36*,45*
CCOC(=O)C1=C(C)Nc2nc(=S)[nH]n2C1c1ccc(Cl)cc1 (centres undefined),36,48*,44,55*,-10,5,44*,1
COc1ccc(NC(=O)NC(C)C2CC3CCC2C3)cc1 (centres undefined),21,5,28,20,0,-1,/,/
CCOC(=O)C1CCCN(Cc2nc(CC3CC3)no2)C1 (centres undefined),2,-10,-7,-6,/,1,/,/
NC(=O)c1ccc(/C(N)=N/S(=O)(=O)c2cc(C(F)(F)F)cc(C(F)(F)F)c2)cc1,2,17,10,5,/,-5,/,/
CCOc1c(OC(C)=O)ccc(/C=C2\N=C(SCC)SC2=O)c1[N+](=O)[O-],19,45*,37,50*,14,0,46*,31*
Cc1ccc(F)c([C@H]2[C@H]3C=CC[C@@H](C)[C@@H]3C(=O)N2Cc2ccccc2)c1,-24,45*,48,50*,-6,-3,28,35*
SMILES,NALP3 yeast inh,TIM10 inh,tim23-1 inh,tim10-1 inh,NALP1 yeast inh,V-ATPase pH,tim10-1 conf,tim10 confirm
COc1cc(NC(=S)Nc2ccc3c(c2)OCCO3)cc(OC)c1OC,6,28,18,7,/,1,/,/
COc1ccc(N(C(=O)/C=C/c2ccccc2)C2=CC3CCC(C2)N3C)cc1 (centres undefined),5,-6,6,-6,/,-3,/,/
Cc1cccc(C(=O)Nc2ccc(S(=O)(=O)Nc3nc(C)cc(C)n3)cc2)c1,5,0,14,-2,10,-3,/,/
CCCN(CCC)C(=S)NC(=O)c1ccc(Cl)cc1Cl,13,40*,42,54*,3,1,28,37*
NC(=O)CC(NC(=O)c1ccccc1)c1ccc(NCCN2CCCCC2)c([N+](=O)[O-])c1 (centres undefined),-5,7,19,0,-16,1,/,/
Cc1ccc2nc(-c3ccc(Br)o3)oc(=O)c2c1,15,48*,50,41*,17,3,35*,33*
Cc1[nH]c(=O)c(C(=O)/C=C/c2ccccc2F)c2c1CCCC2,15,44*,41,47*,12,3,52*,38*
O=C(CCc1ccccc1)N[C@@H]1c2ccccc2CC[C@@H]1OCc1ccccc1,/,1,37,22,/,-4,/,/
C[C@H]1CC[C@H]2C(=O)N3[C@H](c4ccccc4Br)[C@@H](C)CC[C@H]3C(=O)N2[C@@H]1c1ccccc1Br,1,44*,47,41*,35,/,33*,41*
CN1CCC(N2CCN(c3cccc(C(F)(F)F)c3)CC2)CC1,11,8,5,11,8,3,/,/
CCC(/C=C1\Sc2ccc(OC)cc2N1CC)=C\c1sc2ccc(OC)cc2[n+]1CCCS(=O)(=O)[O-],20,45*,33,50*,3,2,43*,13
O=C(CCl)c1ccc2c(c1)CCN2C(=O)C1CCCCC1,-26,76*,35,62*,-12,0,36*,65*
Cc1ccc(-c2nc(CCNC(=O)c3ccco3)cs2)cc1,19,1,20,10,/,-1,/,/
Oc1ccc(Cl)cc1-c1cc(-c2ccccc2Cl)[nH]n1,7,41*,37,49*,17,1,36*,37*
Cc1ccc(C2(C)NC(=O)N(CC(=O)Nc3cc(S(=O)(=O)N4CCOCC4)ccc3OC(C)C)C2=O)cc1 (centres undefined),/,/,/,/,/,1,/,/
CCn1c(-c2cccnc2Cl)nc2cc(Cl)c(Cl)cc21,12,-5,28,23,37,0,/,/
CCOC(=O)c1ccc(NC(=O)CN2C(=O)CSC(C)C2=O)cc1 (centres undefined),-5,15,2,20,31,0,/,/
Cc1cccc(NC(=O)CNC(=O)CN2C(=O)NC3(CCc4ccccc43)C2=O)c1C (centres undefined),20,-9,-11,7,/,5,/,/
Cn1nc(C(F)(F)F)c2cc(NC(=O)OCc3ccc(F)cc3)sc21,18,56*,-6,58*,-12,3,49*,54*
